Measured values reported in PubChem BioAssay (NCATS).
Where “and” joins values, the source holds several entries; their conditions need not be identical. Identical values can stand only once. Results filed as inconclusive are left out. Calls of active or inactive are those of the source. Unless noted, calls follow the shape of the dose curve; as a rule, active = well fitted curve in the direction sought with a large enough effect; inconclusive = small, poorly fitted or top-dose-only effect, or another doubt; inactive = no such curve, though single readings can be large; an effect the other way counts as inactive or inconclusive.

Tests used:
[1] = Cell Viability - BJ (AID 421; calls by dose curve;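 also: potency is read from the fitted curve at half-maximal effect; cells exposed to compound for 40 hours at 37 °C before readout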); conditions: BJ fibroblast viability, qHTS
Method in brief: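 Quantitative HTS: ATP depletion in BJ cells after 40 hr compound exposure in complete culture medium, detected with CellTiter-Glo; AC50 from standard Hill fits.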

[2] = Cell Viability - MRC5 (AID 434; calls by dose curve;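 also: potency is read from the fitted curve at half-maximal effect; cells exposed to compound for 40 hours at 37 °C; potency reflects cytotoxicity seen as loss of intracellular ATP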); conditions: MRC5 lung fibroblast viability, qHTS
Method in brief: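 ATP luminescence read-out (CellTiter-Glo, 20 min RT) after 40 hr, 37 °C compound exposure of 1500 MRC5 cells/well. Data normalized to DMSO (basal) and 100 uM tamoxifen (100% inhibition); AC50 from standard Hill equation.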

[3] = Cell Viability - SK-N-SH (AID 435; calls by dose curve; also: potency is read from the fitted curve at half-maximal effect); conditions: SK-N-SH neuroblastoma cell viability qHTS
Method in brief: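 qHTS cytotoxicity: CellTiter-Glo ATP luminescence after 40 h compound exposure of human neuroblastoma SK-N-SH cells at 37 °C. AC50 derived by Hill-equation fitting, with DMSO as basal and 100 uM tamoxifen as full inhibition.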

[4] = Cell Viability - N2a (AID 540); conditions: N2a mouse neuroblastoma cell viability; activity change, negative = cytotoxicity: at 92.2 µM (top of the series); also: nearly all actives have a fitted effect of over 45% in size; also: potency is read from the fitted curve at half-maximal effect;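 as to activity change, negative = cytotoxicity: plate controls were DMSO alone for no effect and tamoxifen control for full effect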
Method in brief: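 CellTiter-Glo ATP luminescence, read 20 min after reagent at room temperature, reported viability following 40 h compound treatment at 37 °C. N2a mouse neuroblastoma cells seeded 1500/well; Hill equation gave AC50.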

[5] = Cell Viability - SH-SY5Y (AID 544); conditions: SH-SY5Y neuroblastoma cell viability; viability change, negative = cytotoxic: at 92.2 µM (top of the series);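 also: cells exposed to compound for 40 hours; nearly all actives have a fitted effect of over 55% in size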; also: potency is read from the fitted curve at half-maximal effect
Method in brief: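 Cytotoxicity measured via ATP-dependent luciferase luminescence (CellTiter-Glo) following 40 h, 37 °C exposure of 1500 SH-SY5Y cells per well. Concentration-response data were fitted with the standard Hill equation to give AC50.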

[6] = Cell Viability - Renal Proximal Tubule (AID 545); conditions: renal proximal tubule cells viability, primary cells of rat origin; activity change, negative = cytotoxicity: at 91.7 µM (top of the series);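 also: cells exposed to compound for 40 hours; nearly all actives have a fitted effect of over 40% in size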; also: potency is read from the fitted curve at half-maximal effect
Method in brief: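 Viability taken as intracellular ATP (CellTiter-Glo luminescence) after 40 hr, 37 °C compound treatment of primary proximal tubule cells from rat kidney, 1000 cells/well; Hill-equation fits of qHTS concentration-response data gave AC50.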

[7] = Cellular Toxicity (caspase-3) HepG2 (AID 654); conditions: HepG2 caspase-3 activation, luminescence; series mostly up to 92.2 µM; also: potency is read from the fitted curve at half-maximal effect;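 as to caspase-3 activation: cells exposed to compound for 16 hours before reading; 0% = DMSO alone and 100% = caspase signal from 100 µM tamoxifen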
Method in brief: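 Caspase 3/7 activation is measured as a luminescence increase (aminoluciferin substrate) after 16 h compound exposure of human hepatocarcinoma HepG2 cells. AC50 values are Hill fits, scaled between DMSO baseline and 100 uM tamoxifen stimulation.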

[8] = Cellular Toxicity (caspase-3) HUV-EC-C (AID 656); conditions: HUV-EC-C cells, caspase-3 activation (apoptosis); series mostly up to 92.2 µM
Method in brief: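 Luminescent Caspase-Glo 3/7 readout after 16 h, 37 °C compound exposure of HUV-EC-C endothelial cells, 1000 per well, complete medium. AC50 derived by Hill fitting, with DMSO as baseline and 100 uM tamoxifen as full activation.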

[9] = Cellular Toxicity (caspase-3) Mesangial (AID 660); conditions: mesangial cells, normalized: DMSO 0%, 100 µM tamoxifen 100%; at 91.7 µM (top of the series);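 also: combined caspase 3 and 7 activity read by Caspase-Glo luminescence; cells exposed to compound for 16 h before the caspase read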
Method in brief: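 Caspase 3/7 activation measured by Caspase-Glo 3/7 luminescence (20 min, room temperature) following 16 h exposure of mesangial cells (1000/well); AC50 from Hill-equation fit, normalized to DMSO and 100 uM tamoxifen.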

[10] = Cellular Toxicity (caspase-3) N2a (AID 665); conditions: N2a cells, luminescence; Potency: caspase-3 activation; series mostly up to 92.2 µM;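 also: compound exposure lasted 16 h at 37 °C before readout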; also: potency is read from the fitted curve at half-maximal effect
Method in brief: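 Caspase-3/7 activation measured as luminescence from Caspase-Glo reagent (1 h, room temperature) after 16 h compound exposure of mouse N2a cells. AC50 values from Hill-equation concentration-response, scaled between DMSO and 10 uM staurosporine.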

[11] = Cellular Toxicity (caspase-3) NIH 3T3 (AID 666); conditions: NIH 3T3 caspase-3 activation, apoptosis/toxicity; series mostly up to 92.2 µM;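 also: caspase signal read after 16 h compound exposure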; also: potency is read from the fitted curve at half-maximal effect;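 as to caspase-3 activation: 0% = DMSO basal and 100% = 100 µM tamoxifen stimulation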
Method in brief: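 Caspase-Glo 3/7 luminescence reported caspase activation in 1000 NIH 3T3 cells/well after 16 h compound exposure at 37 C. DMSO set basal and 100 uM tamoxifen set 100% stimulation; concentration-response modeled with the Hill equation for AC50.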

[12] = Cellular Toxicity (caspase-3) Renal Proximal Tubule (AID 667); conditions: renal proximal tubule cells, primary cells freshly taken from rat, solvent-only wells 0%, staurosporine 100%; series mostly up to 91.7 µM;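 also: cells exposed to compound for 16 hours at 37 °C before detection; 0% = DMSO basal and 100% = 10 µM staurosporine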
Method in brief: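 Caspase 3/7 activation measured by luminescent aminoluciferin release in primary rat proximal tubule cells after 16 hr compound exposure at 37 °C. AC50 from Hill-fitted concentration-response, scaled between DMSO and 10 uM staurosporine.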

[13] = Cell Viability - LYMP1-003 - Assay at 24 hr (AID 963); conditions: LYMP1-003 lymphoblastoid cell viability; series mostly up to 92.2 µM; also: potency is read from the fitted curve at half-maximal effect;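 as to viability change, negative = cytotoxic: plate controls were DMSO only for no effect and tetraoctylammonium bromide positive control for full effect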
Method in brief: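 Concentration-response qHTS: ATP loss measured by CellTiter-Glo luminescence after 24 h compound exposure at 37 C. Cells were LYMP1-003 human lymphoblastoid, 2500 per well. AC50 derived via standard Hill equation modeling.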

[14] = biological target: Peroxisome proliferator-activated receptor alpha (Homo sapiens) (UniProt Q07869); assay: qHTS assay for small molecule agonists of the peroxisome proliferator-activated receptor alpha (PPARalpha) signaling pathway (AID 651778); conditions: PathHunter PPARalpha complementation, chemiluminescence, 6 h; max response: stronger effect = higher value; also: % of control where 0% means no effect
Method in brief: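 Enzyme-fragment complementation assay in which ligand-bound PPARalpha translocates and forms an active enzyme that generates chemiluminescence. Cells were plated overnight, exposed to compound for 6 hr at 37 C, and then given detection reagent for 60 min at room temperature.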

[15] = qHTS assay for cell viability of HEK293 cells (AID 743288); conditions: ATP luminescence (CellTiter-Glo), 18 h; max response: stronger effect = lower value; also: nearly all actives have a fitted effect of over 50% in size; also: potency is read from the fitted curve at half-maximal effect; as to max response: % is scaled to controls: 0 for no effect and ±100 for the full control effect
Method in brief: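 Readout is luciferase-coupled ATP content (CellTiter-Glo luminescence, 30 min room temperature) as a measure of metabolically competent cells. Parental HEK293 cells were plated 5 h or more before compound addition, then treated 18 h at 37 C.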

[16] = qHTS assay for cell viability of the p53RE-bla HCT-116 cell line (AID 743292); conditions: p53RE-bla HCT-116 viability, ATP luminescence, 16 h; series mostly up to 95 µM; also: nearly all actives have a fitted effect of over 55% in size; also: potency is read from the fitted curve at half-maximal effect; as to activity change, negative = cytotoxicity: % is scaled to controls: 0 for no effect and ±100 for the full control effect
Method in brief: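 HCT-116 p53RE-bla cells seeded 4,000/well; 5 h at 37 C; compound (DMSO) added; 16 h at 37 C; CellTiter-Glo added, 30 min RT; luminescence read.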

[17] = biological target: Cytochrome P450 3A4 (Homo sapiens) (UniProt P08684); assay: qHTS Assay for Activators of Cytochrome P450 3A4 (AID 885); conditions: recombinant CYP3A4, Luciferin-PPXE luminescence, 60 min; series mostly up to 57.1 µM; also: nearly all actives have a fitted effect of over 65% in size
Method in brief: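 Using 20nM recombinant human CYP3A4 in potassium phosphate (200mM), substrate Luciferin-PPXE at 25uM, luminescent luciferin detection followed a 60-min RT NADPH reaction; data scaled to 57 uM ketoconazole.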

Sequence of Cytochrome P450 3A4 (Homo sapiens) (P08684 whole entry, looked up): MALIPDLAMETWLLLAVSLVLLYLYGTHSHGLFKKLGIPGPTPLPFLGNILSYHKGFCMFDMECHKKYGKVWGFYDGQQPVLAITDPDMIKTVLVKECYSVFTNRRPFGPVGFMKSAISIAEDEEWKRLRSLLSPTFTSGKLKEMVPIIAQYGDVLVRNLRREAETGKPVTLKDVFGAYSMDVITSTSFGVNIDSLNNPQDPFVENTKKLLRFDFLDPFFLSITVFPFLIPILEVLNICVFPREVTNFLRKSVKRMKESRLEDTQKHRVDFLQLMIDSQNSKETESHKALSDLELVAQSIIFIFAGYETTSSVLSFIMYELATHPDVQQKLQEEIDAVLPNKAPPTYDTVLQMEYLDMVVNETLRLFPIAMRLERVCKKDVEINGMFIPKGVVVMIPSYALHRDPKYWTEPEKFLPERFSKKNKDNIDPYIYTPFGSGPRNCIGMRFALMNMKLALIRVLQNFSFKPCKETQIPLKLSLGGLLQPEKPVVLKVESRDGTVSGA
Sequence of Peroxisome proliferator-activated receptor alpha (Homo sapiens) (Q07869 whole entry, looked up, the tested form may be a part): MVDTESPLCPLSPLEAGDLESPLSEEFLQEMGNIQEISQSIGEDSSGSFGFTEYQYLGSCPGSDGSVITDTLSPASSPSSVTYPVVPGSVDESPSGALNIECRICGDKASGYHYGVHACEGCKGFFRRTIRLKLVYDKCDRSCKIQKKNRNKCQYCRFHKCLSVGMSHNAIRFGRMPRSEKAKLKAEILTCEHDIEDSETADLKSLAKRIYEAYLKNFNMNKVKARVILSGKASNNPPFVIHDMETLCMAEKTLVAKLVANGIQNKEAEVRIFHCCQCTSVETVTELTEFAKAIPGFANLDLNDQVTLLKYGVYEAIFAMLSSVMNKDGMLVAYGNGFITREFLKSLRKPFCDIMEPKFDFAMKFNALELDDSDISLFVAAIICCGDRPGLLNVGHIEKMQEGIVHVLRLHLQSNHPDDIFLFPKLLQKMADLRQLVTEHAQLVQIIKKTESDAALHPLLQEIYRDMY

Cc1cccc(O)c1C
inactive: Potency [1] > 92 µM | Potency [2] > 92 µM | Potency [3] > 92 µM | Potency [4] | Potency [5] | Potency [6] | Potency [7] | Potency [8] | caspase-3 activation [9] -0.758% | Potency [10] | Potency [11] | outcome [12] | Potency [13] | max response [14] -2.92% | max response [15] -3.02% | Potency [16]

O=C(OCC(COC(=O)c1ccccc1)(COC(=O)c1ccccc1)COC(=O)c1ccccc1)c1ccccc1
inactive: Potency [1] > 92 µM | Potency [2] > 92 µM | Potency [3] > 92 µM | Potency [4] | Potency [5] | Potency [6] | Potency [7] | Potency [8] | caspase-3 activation [9] -0.308% | Potency [10] | Potency [11] | outcome [12] | Potency [13] | max response [14] -8.1% | max response [15] -3% | Potency [16]

C=CC(=O)OCC(CO)(COC(=O)C=C)COC(=O)C=C
active: Potency [2] 17.8 µM | Potency [3] 2.02 µM | Potency [4] 15.8 µM | Potency [5] 1.58 µM | Potency [6] 3.16 µM | Potency [10] 6.31 µM | Potency [15] 5.01 µM and 22.4 µM
inactive: Potency [1] > 92 µM | Potency [7] | Potency [8] | Potency [11] | outcome [12] | max response [14] 1.55% and 0.0188%

CCCC[C@@H]1C[C@H]1C(NC(=O)c1ccco1)c1ccccc1 (some centres not stated)
inactive: Potency [17]

CCC/C=C(\CCC)C(NS(=O)(=O)c1ccccc1)c1ccc(C(F)(F)F)cc1 (configuration not stated)
inactive: Potency [17]

CC(C)c1cccc2c([Si](C)(C)C)c3c(nc12)-c1cccc(=O)n1C3
inactive: Potency [17]

CCCC/C=C/C(NC(=O)Oc1cccc(C(F)(F)F)c1)c1ccccc1 (configuration not stated)
inactive: Potency [17]

COC(=O)[C@H]1C[C@@H]1[C@H](NC(=O)OCc1ccccc1)c1ccccc1
inactive: Potency [17]

CCCC[C@@H]1C[C@H]1C(NC(=O)c1cccs1)c1ccccc1C(F)(F)F (some centres not stated)
inactive: Potency [17]

CCCC/C=C/C(NC(=O)c1ccccc1)c1ccccc1 (configuration not stated)
inactive: Potency [17]

CCC/C=C(\CCC)C(NS(=O)(=O)c1cccs1)c1ccc(C(=O)OC)cc1 (configuration not stated)
inactive: Potency [17]

CCC/C=C(\CCC)C(NC(=O)OCC(C)C)c1ccc(C(=O)OC)cc1 (configuration not stated)
inactive: Potency [17]

COC(=O)c1ccc(C(NC(=O)c2ccccc2)[C@]2(C)C[C@H]2C2CCCCC2)cc1 (some centres not stated)
inactive: Potency [17]

CN1[C@H]2CC(OC(=O)[C@H](CO)c3ccccc3)C[C@H]1[C@H]1O[C@H]12 (some centres not stated)
inactive: Potency [1] > 92 µM | Potency [2] > 92 µM | Potency [3] > 92 µM | Potency [4] | Potency [5] | Potency [6] | Potency [7] | Potency [8] | caspase-3 activation [9] -0.382% and 0.0869% | Potency [10] | Potency [11] | outcome [12] | Potency [13] | max response [14] -2.4% and 1.32% | max response [15] -2.2% and 1.37% | Potency [16]

CCCCCCCC[N+](CCCCCCCC)(CCCCCCCC)CCCCCCCC
inactive: Potency [17] | max response [14] 6.05%
active: Potency [1] 14.5 µM | Potency [2] 10.3 µM | Potency [3] 9.44 µM | Potency [4] 3.16 µM | Potency [5] 7.94 µM | Potency [6] 10 µM | Potency [7] 12.6 µM | Potency [11] 31.6 µM | Potency [13] 7.94 µM | Potency [15] 28.2 µM | Potency [16] 44.7 µM

CCC/C=C(\CCC)C(NS(=O)(=O)c1ccc(Cl)cc1)c1ccc(C(=O)OC)cc1 (configuration not stated)
inactive: Potency [17]

CCc1c2c(nc3c(C(C)C)cccc13)-c1cccc(=O)n1C2
inactive: Potency [17]

O=C(/C=C/c1ccc(O)c(O)c1)OC1C[C@](O)(C(=O)O)C[C@@H](O)[C@H]1O (some centres not stated)
inactive: Potency [1] > 92 µM | Potency [2] > 92 µM | Potency [3] > 92 µM | Potency [4] | Potency [5] | Potency [6] | Potency [7] | Potency [8] | caspase-3 activation [9] -0.588% and 1.58% | Potency [10] | Potency [11] | outcome [12] | Potency [13] | max response [14] -2.67% and 0.743% | max response [15] 5.94% and -3.39% | Potency [16]

CCCC[C@@H]1C[C@H]1C(NC(=O)c1cccs1)c1ccc(Cl)cc1 (some centres not stated)
inactive: Potency [17]

COC(=O)[C@@]1(Cc2ccccc2)[C@H]2c3cc(C(=O)N4CCCC4)n(Cc4ccccn4)c3C[C@H]2CN1C(=O)c1ccccc1
inactive: Potency [17]

COC(=O)[C@H](C)[C@H]1C[C@]1(C)[C@H](NC(=O)OCc1ccccc1)c1ccccc1
inactive: Potency [17]

COC(=O)[C@@]1(Cc2ccccc2)[C@H]2c3cc(C(=O)N4CCCC4)n(CC4CC4)c3C[C@H]2CN1C(=O)c1ccccc1
inactive: Potency [17]

CCC/C=C(\CCC)C(NS(=O)(=O)c1ccc(C(F)(F)F)cc1)c1ccccc1 (configuration not stated)
inactive: Potency [17]

Cc1ccc(S(=O)(=O)Oc2ccc(N=Nc3ccc(-c4ccc(N=Nc5c(O)ccc6cc(S(=O)(=O)O)cc(S(=O)(=O)O)c56)c(C)c4)cc3C)cc2)cc1
active: Potency [6] 31.6 µM
inactive: Potency [2] > 92 µM | Potency [7] | Potency [8] | caspase-3 activation [9] -0.709% | Potency [10] | Potency [11] | outcome [12] | Potency [17] | max response [14] -11.2%
